Assay results from PubChem BioAssay (NCI).
Several values for one entry are separate records, joined by “and”; a condition that tells them apart may be missing. Equal entries are not always repeated. Compounds without any hit were thinned out: in the full panel of roughly 83,000, 20% have a hit.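 Percent growth is the endpoint: 0 to 100 indicates growth inhibition (40 means 60% inhibition), 0 means no net growth, and negative values indicate cell death.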 Activity calls are given as the source filed them. Rule for the calls: active = growth percent below 10; inactive = the rest.

Tests used:
Assay in all cases: NCI-60 one-dose screen, 48 h (100 = growth as untreated, 0 = no growth, -100 = all killed)
Conditions in all cases: 10 µM unless noted
T-47D breast = test system: T-47D breast
BT-549 breast = test system: BT-549 breast
MDA-MB-435 melanoma = test system: MDA-MB-435 melanoma
MCF7 breast = test system: MCF7 breast
HCT-116 colon = test system: HCT-116 colon
HCC-2998 colon = test system: HCC-2998 colon
KM12 colon = test system: KM12 colon
SW-620 colon = test system: SW-620 colon

Row | Compound | growth (T-47D breast) | growth (BT-549 breast) | growth (MDA-MB-435 melanoma) | growth (MCF7 breast) | growth (HCT-116 colon) | growth (HCC-2998 colon) | growth (KM12 colon) | growth (SW-620 colon)
1 | CC1=C2[C@@H](CC1)[C@]1(C)O[C@@](C(C)C)(C[C@H]1OC(=O)CO)[C@H]2OC(=O)C1CC1c1ccccc1 (stereo partly specified) | 41.5% (inactive) | 88.8% (inactive) | 96.7% (inactive) | 75.1% (inactive) | 89% (inactive) | 82.9% (inactive) | 73.9% (inactive) | –
2 | O=Nc1ccc(NO)c2ccccc12 | 96.9% (inactive) and 65.8% (inactive) | 83.3% (inactive) and 87.8% (inactive) | 107% (inactive) and -57.8% (active) | 91.5% (inactive) and 64.5% (inactive) | 95% (inactive) and 39.1% (inactive) | 120% (inactive) and 108% (inactive) | 104% (inactive) and 76.4% (inactive) | –
3 | CC1(Cc2ccccc2)CC2=C(C(=O)O1)C(c1ccccc1)NC(=O)N2 (stereo unspecified) | 97% (inactive) | 104% (inactive) | 99.4% (inactive) | 105% (inactive) | 86.9% (inactive) | 94.9% (inactive) | 107% (inactive) | –
4 | O=C1/C(=C/c2cn(-c3ccccc3)nc2-c2ccccc2)SC(=S)N1c1ccc(Cl)cc1 | 82.1% (inactive) | 78.2% (inactive) | 74.1% (inactive) | 82.2% (inactive) | 64.1% (inactive) | 76.3% (inactive) | 60.5% (inactive) | –
5 | Cc1ccc(C(=O)c2ccc(CC(=O)N=Nc3c(O)[nH]c4ccc(OC(F)(F)F)cc34)n2C)cc1 | 74.5% (inactive) | 95.3% (inactive) | 97.9% (inactive) | 91.5% (inactive) | – | 119% (inactive) | 94% (inactive) | –
6 | COc1cc(C(=O)c2ccccc2C(=O)O)c(OC)c2c1CCCC2 | – | 95.8% (inactive) and 101% (inactive) | 100% (inactive) and 107% (inactive) | 97.4% (inactive) and 99.5% (inactive) | 95.6% (inactive) and 95.4% (inactive) | 107% (inactive) and 101% (inactive) | 98.7% (inactive) and 104% (inactive) | 98.2% (inactive) and 106% (inactive)
7 | CCN1C(=S)N(CC)C2C1NC(=S)N2/N=C/C=C/c1ccccc1 (stereo unspecified) | – | 47.5% (inactive) | -39% (active) | 17.8% (inactive) | 22.8% (inactive) | 56.7% (inactive) | 22% (inactive) | 28% (inactive)
8 | C=CCN1C=CC(=O)[C@H](O[Si](C)(C)C(C)(C)C)[C@@H]1/C=C/c1ccccc1 | – | -62.4% [100 µM] (active) | -48.2% [100 µM] (active) | -75.1% [100 µM] (active) | -77.5% [100 µM] (active) | -87.3% [100 µM] (active) | -71.8% [100 µM] (active) | -58.9% [100 µM] (active)
9 | COc1cc(/C=C2\CCC/C(=C\c3cc(CN4CCCC4)c(O)c(OC)c3)C2=O)cc(CN2CCCC2)c1O | – | 49.2% (inactive) | 8.88% (active) | 14.3% (inactive) | -34.5% (active) | 52.3% (inactive) | – | 25.8% (inactive)
10 | CCCCCCCCCCCCCCCC[N+](C)(C)CCN(Cc1ccc(OC)cc1)c1ncccn1 | – | -75% (active) and 61.8% (inactive) | -96.8% (active) | 20.1% (inactive) and 47.6% (inactive) | -85.6% (active) and -62.4% (active) | -76% (active) and 50.2% (inactive) | -100% (active) and 33.6% (inactive) | -86% (active) and 76.9% (inactive)
11 | CC(=O)OC[C@]12CCC(C)(C)C=C1[C@H]1CC[C@@H]3[C@@]4(C)CCCNC(C)(C)[C@@H]4CC[C@@]3(C)[C@]1(C)CC2 | – | 63.8% (inactive) | 29.7% (inactive) | 46.6% (inactive) | 34.1% (inactive) | 49% (inactive) | 25.5% (inactive) | 49.9% (inactive)
12 | CCOC(=O)c1cc2c(n1Cc1cc(OC)cc(OC)c1Br)-c1nc(NC(C)=O)sc1CCC2 | – | 92.9% (inactive) | 83.9% (inactive) | 57.6% (inactive) | 78.2% (inactive) | 72.7% (inactive) | 67.6% (inactive) | 81.3% (inactive)
13 | COc1ccc(C(CC(=O)c2ccc3c(c2)OCO3)C(=O)O)cc1OC (stereo unspecified) | – | 115% (inactive) and 106% (inactive) | 108% (inactive) and 102% (inactive) | 100% (inactive) and 96.6% (inactive) | 119% (inactive) and 97.1% (inactive) | 104% (inactive) and 105% (inactive) | 110% (inactive) and 95.7% (inactive) | 100% (inactive) and 108% (inactive)
14 | O=C([C@H]1C[C@H]1c1ccc(S(F)(F)(F)(F)F)cc1)N1CCN(c2cc(Cl)ccc2C(F)(F)F)CC1 | – | 106% (inactive) | 102% (inactive) | 89.6% (inactive) | 60.2% (inactive) | 96.9% (inactive) | 82.5% (inactive) | –
15 | COc1ccc(-c2[nH]c3ccccc3c2-c2ccc(OC)cc2)cc1 | – | 90.9% (inactive) | -33.1% (active) | 16.2% (inactive) | 24.4% (inactive) | 32.3% (inactive) | 16.6% (inactive) | 37.1% (inactive)
16 | Cc1ccc(NC(=O)N/C(N)=N/c2nc(=O)c3ccccc3s2)cc1 | – | 86.4% (inactive) | 87.5% (inactive) | 84.9% (inactive) | 94.1% (inactive) | 102% (inactive) | 103% (inactive) | 92.7% (inactive)
17 | N#CC1C(=O)c2ccccc2C1c1ccccc1 (stereo unspecified) | – | 107% (inactive) | 104% (inactive) and 102% (inactive) | 102% (inactive) and 99.5% (inactive) | 105% (inactive) and 101% (inactive) | 111% (inactive) and 115% (inactive) | 109% (inactive) and 102% (inactive) | 121% (inactive) and 104% (inactive)
18 | O=C(/C=C/c1ccccc1)c1cccs1 | – | 104% (inactive) and 107% (inactive) | 88.9% (inactive) and 85.1% (inactive) | 29.1% (inactive) and 21.7% (inactive) | 74% (inactive) and 57.3% (inactive) | 97.3% (inactive) and 130% (inactive) | 69.6% (inactive) and 70% (inactive) | 84.6% (inactive) and 98.3% (inactive)
19 | O=C1/C(=C/c2ccc(-c3cccc(C(F)(F)F)c3)o2)SC(=S)N1CCc1ccc(O)cc1 | – | 75.7% (inactive) | 52.6% (inactive) | 84.9% (inactive) | 76% (inactive) | 107% (inactive) | 54.9% (inactive) | 86.1% (inactive)
20 | OB(O)c1ccsc1-c1nc2ccc3[nH]ncc3c2c2c1CCCC2 | – | 47.1% (inactive) | 27% (inactive) | 49.3% (inactive) | 26.4% (inactive) | 66% (inactive) | 38.1% (inactive) | 22.7% (inactive)
21 | C#CCOCC1CN(C)C(=O)O1 (stereo unspecified) | – | 131% (inactive) | 101% (inactive) | 90.2% (inactive) | 119% (inactive) | 109% (inactive) | 107% (inactive) | 97% (inactive)
22 | COc1ccc(NC(=O)Nc2ccccc2CNc2nc(Nc3ccc(OCCN4CCCC4)cc3)ncc2Cl)cc1 | – | 32% (inactive) | -70.9% (active) | -60.5% (active) | -20.1% (active) | 16.3% (inactive) | 0.945% (active) | 2.1% (active)
